Measurements as given in ChEMBL document CHEMBL4513216, “Probing the Open Global Health Chemical Diversity Library for Multistage-Active Starting Points for Next-Generation Antimalarials” (ACS Infect Dis, 2020).
Screen size: about 69,000 compounds; about 8,600 (12%) showed an effect of 50% or more. The list comes from a sample in which strong results are over-represented; it also holds similar structures and randomly drawn compounds.

These compounds were tested on Plasmodium berghei (assay: Screen against P. berghei liver stage (PbLuc), transformed with Luciferase, at 10uM). Settings: tested at 10 uM.
Format: functional, HepG2

Row | SMILES | INHIBITION [%]
1 | CN(Cc1ccccc1)CC1(O)CCCN(CCC2CCCCC2)C1=O (stereo unspecified) | 63.7
2 | CCCn1ncc(C(=O)NC2CCN(CC3CCCO3)CC2)c1C (stereo unspecified) | 34.4
3 | NC(=O)C1CCN(c2nccc(-c3c[nH]nc3C3CCCCC3)n2)CC1 | 57.5
4 | Cc1nc(CN2CCN(c3ccc(SC(C)C)nn3)CC2)cs1 | -4.13
5 | CCc1c(C)sc2nc3n(CCN4CCCCC4)nc(SC)n3c(=O)c12 | 35.1
6 | CC(c1ccncn1)N(C)Cc1cc2cc3c(cc2[nH]c1=O)OCO3 (stereo unspecified) | 58.7
7 | CCc1ccc(C(=O)N2CCC(c3nncn3CC)CC2)o1 | 28.1
8 | Cn1nccc1CNC(=O)Nc1cc(C(F)(F)F)c[nH]c1=O | 55.1
9 | CC(C)COC1CC2(CCN(C(=O)Cc3ccccn3)CC2)C1 | 64.7
10 | Cc1nnc(NCCc2nc3ccc(F)cc3n2C)c(C#N)c1C | 34.1
11 | CCCNC(=O)c1cccc(CNCc2csc(CC)n2)c1 | 12.3
12 | Cc1nnc(N2C[C@H](C(=O)NCc3ccco3)[C@@H]3CCO[C@@H]3C2)s1 | 15.4
13 | O=C(NCc1cnc2n1CCN(Cc1ccoc1)C2)c1ccno1 | 63.8
14 | COc1ccc2nc(CNC(=O)c3cc(C(C)C)no3)[nH]c2c1 | 73.4
15 | CC(C)CCN1CC2(CCCN(C(=O)CNC(=O)N(C)C)C2)CCC1=O (stereo unspecified) | 19.4
16 | CCc1ccc(C(=O)Nc2cccc(CN3CCCC3C(N)=O)c2)cc1 (stereo unspecified) | -40.7
17 | O=C1[C@H]2CN(S(=O)(=O)C3CC3)C[C@H]2CN1CC1CC1 | 3.69
18 | CCc1ccc(-c2noc(Cn3nc(C(N)=O)ccc3=O)n2)cc1 | -16.3
19 | Cc1nc(C)c(CN2CCOC[C@H](Oc3ccccc3)C2)s1 | 71.4
20 | COc1ccc2c3c1CN(C(=O)N(C)C)CC3=CC(C)(C)CO2 | 25.3
21 | COc1cc(N2C[C@H]3CN(C(=O)c4cnccn4)C[C@H]3C2)ncn1 | -1.15
22 | Cc1ccc(CN(C(=O)c2cccc(NC(N)=O)c2)C2CC2)o1 | 17.9

Row | SMILES | INHIBITION [%]
23 | CCOc1ccc(S(=O)(=O)NC(=O)CC2CCCO2)cc1 (stereo unspecified) | -4.94
24 | Cc1nn(C)c2c(=O)n(Cc3ccc(F)cc3)nnc12 | -10.77
25 | CC(=O)N1CCC(c2cncc(N3CCCC(O)C3)n2)CC1 (stereo unspecified) | -6.73
26 | CCN(CC)C(=O)CN1CCC(c2nc(C)c3c(n2)N(C)CCC3)CC1 | 8.12
27 | Cc1cc(-c2nc(-c3c(C)ncc4c3CCNC4)no2)nc(C)n1 | 33.7
28 | Cc1cc(C[C@@H]2CCC[C@H]2NCc2cccc(F)c2F)on1 | 15.9
29 | O=C(c1ccnc(-n2ccnc2)c1)N1CCCC(n2cccn2)C1 (stereo unspecified) | 36.1
30 | O=C(c1ccc(=O)[nH]n1)N(CCO)Cc1cc(Br)ccc1F | 23.1
31 | COc1ccc(Cl)cc1S(=O)(=O)N(C)CC(=O)Nc1cccnc1 | 33.4
32 | CC(C)NC(=O)[C@@H]1CN(Cc2ccc3c(c2)OCO3)C[C@H]2OCC[C@H]21 | 26.5
33 | Cc1cccc(-c2noc(CN3CCC(c4ccn[nH]4)CC3)n2)c1 | -39.6
34 | CCc1ccc(CN2CCOC(Cc3cccc(F)c3)C2)nc1 (stereo unspecified) | 22
35 | CN(C)Cc1cn2c(n1)CN(C(=O)Cc1ccsc1)CC2 | -15.6
36 | CCc1ccc2c(c1)C(CCNC(=O)Cc1cccc(F)c1)C(=O)N2 (stereo unspecified) | 37.8
37 | COCc1ncc(CN2CCC3(CCNCC3)CC2)cn1 | 18.5
38 | Cc1cc(NCCCC(F)(F)F)n2nc(C)cc2n1 | 42.3
39 | CCOC(=O)N1CCC(NC(C)c2ccccc2-n2cccn2)CC1 (stereo unspecified) | 17.5
40 | O=C(NCc1nnc2n1CCC2)N1CCC2(CCCCC2)CC1 | 75.7
41 | CCNc1cc2c(nn1)CCN(C(=O)c1ccnc(C)n1)C2 | 7.75
42 | Cc1cnc(C(=O)NC(COCC(C)C)c2ccco2)cn1 (stereo unspecified) | 36.1
43 | COC(=O)c1ccn(COc2ccccc2Cl)n1 | -15.5
44 | CN1CCCN(C(=O)c2nc3c(n2C)CCN(c2ncccn2)C3)CC1 | 55.6

Row | SMILES | INHIBITION [%]
45 | O=c1n(Cc2ccc(C(F)(F)F)cc2)nc2ncccn12 | -80.9
46 | NC1CC(C(F)(F)F)=NC=C1c1ccc(Cl)cc1 (stereo unspecified) | 59
47 | COc1ccc2c(ccn2CCC(=O)NCCC(=O)O)c1 | 42.1
48 | Cc1ccc(N2CC[C@H]3[C@@H]2CCC(=O)N3CCN2CCOCC2)nn1 | 18.7
49 | CC(C)(C)NC(=O)CCn1ncc2c(Cl)cccc21 | 47.4
50 | CN(CC(=O)NCC(F)(F)F)C(=O)c1ccc(=O)[nH]c1 | -10.8
51 | CCOC(=O)N1CCN(c2nc(NCCCO)c3ccccc3n2)CC1 | 51.3
52 | CCc1nnc(C(C)N(C)Cc2c(C)nn(-c3ccccc3)c2C)o1 (stereo unspecified) | -77.1
53 | FC(F)(F)c1cc(C2CCCN(Cc3cccnc3)C2)n[nH]1 (stereo unspecified) | 35
54 | Cc1nc(CN(C)C2CCN(Cc3nc(C4CC4)no3)C2)no1 (stereo unspecified) | 40.9
55 | CCOC(=O)N1C[C@@H]2CC[C@H]1CN(Cc1ccccc1)C2 | 12.8
56 | CCOc1ccccc1-n1c(CNC)n[nH]c1=O | -63.8
57 | N#Cc1c(N2CCCCC2)nsc1-c1cccnc1 | -0.621
58 | Cc1cc(C)nc(C2CCN(C(=O)c3c(C)noc3C)C2)n1 (stereo unspecified) | -8.12
59 | COc1cccc(CNc2nc(O)cc(C3CC(=O)N(C)C3)n2)c1 (stereo unspecified) | 17.1
60 | Cc1cnccc1-c1cnn(CCNC(=O)C(C)(C)C)c1C1CC1 | 39.7
61 | Cc1nn(C)cc1-c1cncn1CCc1ccc2c(c1)OCCO2 | 27.6
62 | CC(=O)N1CCC2(CC1)CN(CC1CC1)c1ccc(F)cc12 | 37.6
63 | COc1ccccc1OCC(=O)N1CCC[C@]2(C[C@@H](OC)CO2)C1 | 54.7
64 | CCn1c(-c2ccccc2)nn(CC(=O)NCCc2c[nH]cn2)c1=O | 31.4
65 | c1ccc(OCCN2CCC(n3cncn3)CC2)cc1 | 37.4
66 | CCn1ccnc1CN1CCCN(C(=O)c2scnc2C)CC1 | 13.64
